Each structure is given as a SMILES string. Compounds without any hit were thinned out: in the full panel of roughly 83,000, 20% have a hit.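 Treatment: one concentration, 48 hours, 96-well format. Scoring: percent growth, with anything below 10 considered active.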 A number with no mark means an inactive call. Active and inactive are the calls of the source.

Among the test systems are T-47D breast; BT-549 breast; MDA-MB-435 melanoma; SW-620 colon; MCF7 breast; HCT-116 colon; HCC-2998 colon; KM12 colon.
What all share (assay): NCI-60 one-dose screen, 48 h (100 = growth as untreated, 0 = no growth, -100 = all killed)
Holding throughout (details): 10 µM

For `CC(C)(C)c1ccc(S(=O)(=O)N[C@H]2CC[C@H]3[C@@H]4CCc5cc(O)ccc5[C@H]4CC[C@]23C)cc1`, the growth in the experiment with T-47D breast is 26.2%; with BT-549 breast, 43.9%; with MDA-MB-435 melanoma, 30.4%; in the experiment on SW-620 colon, 58.5%; with MCF7 breast, 14.9%; in the experiment with HCT-116 colon it was 22.1%. The growth in the experiment with HCC-2998 colon was 74.4%; with KM12 colon, 39.2%.
Take `CCN1C(=O)CC(SC2CC(=O)N(CC)C2=O)C1=O` (configuration not stated): the growth with T-47D breast is 102%; in the experiment on BT-549 breast, 101%; in the experiment on MDA-MB-435 melanoma it was 104%; in the experiment with SW-620 colon it was 108%; with MCF7 breast, 103%; with HCT-116 colon, 104%. Moreover, the growth with HCC-2998 colon was 97.6%; in the experiment on KM12 colon, 104%.
Regarding `COc1cccc2ccc(CC(O)(c3ccccc3)c3ccccc3)nc12`, the growth in the experiment with T-47D breast is 43.7%; with BT-549 breast, 94.1%; in the experiment with MDA-MB-435 melanoma, 106%; with SW-620 colon, 98.7%; with MCF7 breast it was 24.6%; with HCT-116 colon, 77.1%. Further, the growth with HCC-2998 colon was 97.1%; in the experiment with KM12 colon it was 67.3%.
In the case of `CCCCN(CCCC)C(=O)[C@H](CC)[C@@H]1CC[C@@H](C)[C@@H]([C@H](C)[C@@H](O)[C@@H](C)C(=O)[C@H](CC)C2O[C@]3(C=C[C@@H](O)[C@]4(CC[C@@](C)([C@H]5CC[C@](O)(CC)[C@H](C)O5)O4)O3)[C@H](C)C[C@@H]2C)O1` (some centres not stated), the growth in the experiment with T-47D breast is 5.04% (active); in the experiment with BT-549 breast, 8.46% (active); in the experiment with MDA-MB-435 melanoma, 4.48% (active); in the experiment with SW-620 colon, 9.41% (active); in the experiment on MCF7 breast it was -14.1% (active); in the experiment with HCT-116 colon, 2.55% (active). Also, the growth was 2.49% (active) with HCC-2998 colon and 20.6% in the experiment with KM12 colon.
For the molecule `C[C@]12CC[C@@H]3c4ccc(OS(=O)(=O)O)cc4CC[C@H]3[C@@H]1CC[C@@H]2NS(=O)(=O)c1ccc(-c2ccccc2)cc1`, the growth was 49.8% in the experiment with T-47D breast; 53.9% with BT-549 breast; 69.4% in the experiment with MDA-MB-435 melanoma; 75.3% with SW-620 colon; 30.2% with MCF7 breast; 36.2% with HCT-116 colon. Moreover, the results for the growth in the experiment on HCC-2998 colon and with KM12 colon were 80.9% and 60.5%, respectively.
On to `COc1cc(/C=C/c2cc(/C=C/c3ccc(O)c(OC)c3)n(C(=O)Nc3ccc(C)cc3)n2)ccc1O`, for which the growth in the experiment with T-47D breast was 5.65% (active); with BT-549 breast it was -23% (active); in the experiment on MDA-MB-435 melanoma it was -1.64% (active); in the experiment with SW-620 colon it was 8.12% (active); in the experiment with MCF7 breast, 6.3% (active); in the experiment on HCT-116 colon it was 1.6% (active). The growth was 2.19% (active) in the experiment on HCC-2998 colon and -1.13% (active) in the experiment with KM12 colon.
For the molecule `COC(=O)C1(O)NC(=C(C#N)C#N)C(C#N)=C1C(=O)c1ccc(OC)c(OC)c1` (configuration not stated), the growth in the experiment with T-47D breast is 98.6%; in the experiment with BT-549 breast, 89.1%; in the experiment on MDA-MB-435 melanoma, 104%; in the experiment on SW-620 colon, 97.9%; in the experiment on MCF7 breast, 95.4%; in the experiment with HCT-116 colon, 90.9%. Also, the growth was 117% in the experiment with HCC-2998 colon and 105% with KM12 colon.
Regarding `Cc1c(Cl)cccc1NC(=O)CCCl`, the growth is 92.3% in the experiment with T-47D breast; 99.7% in the experiment with BT-549 breast; 105% in the experiment on MDA-MB-435 melanoma; 106% with SW-620 colon; 102% in the experiment with MCF7 breast; 89.4% in the experiment on HCT-116 colon. The growth in the experiment with HCC-2998 colon is 99.1%; with KM12 colon it was 100%.
On to `COc1cc2cc(Oc3ccc(NC(=O)c4ccccc4)cc3)c(C)nc2cc1OC`, for which the growth in the experiment on T-47D breast was 79.8%; in the experiment with BT-549 breast, 82.3%; with MDA-MB-435 melanoma, 104%; with SW-620 colon, 109%; with MCF7 breast it was 78.7%; with HCT-116 colon it was 87.1%. In addition, the figures for the growth in the experiment on HCC-2998 colon and in the experiment on KM12 colon were 125% and 94.5%, respectively.
Consider `CCNc1nc(C(F)(F)F)nc2c1sc(=S)n2-c1ccccc1`, for which the growth in the experiment with T-47D breast is 73.9%; with BT-549 breast, 95.2%; with MDA-MB-435 melanoma, 113%; with SW-620 colon it was 106%; with MCF7 breast, 96.4%; with HCT-116 colon it was 94.3%. Moreover, the growth in the experiment with HCC-2998 colon is 115%; with KM12 colon it was 89.2%.
Consider `COc1cc(-c2nc3ccccc3o2)cc(CN2CCCCC2)c1O`, for which the growth in the experiment on T-47D breast was 86.6%; in the experiment on BT-549 breast, 67.2%; with MDA-MB-435 melanoma, -79.9% (active); with SW-620 colon, 64.6%; in the experiment with MCF7 breast, 50.8%; in the experiment on HCT-116 colon, 57.2%. For the same molecule, the results for the growth in the experiment on HCC-2998 colon and in the experiment with KM12 colon were 97.7% and 44.9%, respectively.
In the case of `COc1ccc(C(=O)N/N=C/c2cc(C(F)(F)F)ccc2Cl)cc1`, the growth was 90% in the experiment on T-47D breast; 96.1% with BT-549 breast; 91.1% in the experiment with MDA-MB-435 melanoma; 98.8% in the experiment on SW-620 colon; 60.3% in the experiment with MCF7 breast; 93.2% in the experiment with HCT-116 colon. In addition, the growth in the experiment with HCC-2998 colon is 95.7%; in the experiment on KM12 colon it was 101%.
On to `COc1ccc(-c2nc(-c3nc4ccc(C)cc4[nH]3)cc3c2[nH]c2ccccc23)cc1`, for which the growth in the experiment with T-47D breast was 32.7%; in the experiment with BT-549 breast it was 71.7%; in the experiment on MDA-MB-435 melanoma, 46%; with SW-620 colon, 81.4%; with MCF7 breast, 36.1%; in the experiment with HCT-116 colon, 19.3%. For the same molecule, the growth with HCC-2998 colon is 48.9%; in the experiment with KM12 colon it was 21%.
Consider `COc1ccc(-c2cc(-c3ccccc3)nc(SCCCCCCC(=O)NO)n2)cc1`, for which the growth in the experiment on T-47D breast is 33.5%; in the experiment with BT-549 breast, 85.4%; in the experiment on MDA-MB-435 melanoma, 35.5%; in the experiment with SW-620 colon, 22.6%; with MCF7 breast it was 30.4%; in the experiment on HCT-116 colon, 25.1%. For the same molecule, the results for the growth in the experiment with HCC-2998 colon and in the experiment on KM12 colon were 79.4% and 60.3%, respectively.
